The panel holds about 83,000 compounds, 20% with a hit somewhere; the sample as a whole holds those more often.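 Negative percent growth values reflect cell death: -40 means 40% of the cells present at the start died, and -100 means all died.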 A number with no mark means an inactive call. Calls of active or inactive are those of the source. Rule for the calls: active = growth percent below 10; inactive = the rest.

In the test the test system is MDA-MB-468 breast. Briefly: NCI-60 one-dose screen, 48 h (100 = growth as untreated, 0 = no growth, -100 = all killed). Particulars: 10 µM unless noted.
On to `Nc1c(C(=O)Nc2cccc(Cl)c2)sc2nc3c(cc12)C(=O)CCC3`, for which the growth is -10.6% (active).
Consider `O=C1/C(=C/c2ccc(-c3ccccc3C(F)(F)F)o2)SC(=S)N1CCc1ccc(O)cc1`, for which the growth was 28.8%.
Turning to `CC(=O)OCc1cc(-c2nc3ccccc3[nH]c2=O)nn1-c1ccc(Cl)cc1`, the growth was 89.3%.
The result for `C=C1CCC2C(C)(COC(=O)CC)C(OC(=O)CC)CCC2(C)C1C/C=C1/C(=O)OCC1OC(=O)CC` (stereo not given) reads -48.5% (active); that for `COc1ccc(/C(C#N)=C/c2ccccc2OC)cc1`, -14% (active); that for `CN(C)CCOC(=O)C(C)(C)C`, 98.9%.
In the case of `CCOC(=O)c1nnn(Cc2cc(=O)oc3ccc(O)cc23)c1C` it was 108%.
On to `COc1ccc(/C=C(/c2ccccc2)[N+](=O)[O-])cc1`, for which the growth is -77.6% (active).
`Nc1c(C(=O)Nc2cccc(Br)c2)sc2nc3c(cc12)C(O)CCC3` (stereo not given): the growth is 29.8%.
In the case of `CCC(C)c1c(N)n(S(=O)(=O)c2ccc(C)cc2)oc1=O` (stereo not given), the growth is 109%.
For the compound `Cc1ccc2oc(=O)cc(-c3sc(N4CCCCC4)nc3-c3ccccc3)c2c1`, the growth is 102%.
Consider `O=C(NNc1ccccc1)OCc1ccccc1`, for which the growth is 108%.
`O=S(=O)(NCCNc1nccc(-c2c(-c3cccc(F)c3)nc3occn23)n1)c1cccc2ccccc12`: the growth is 35.2%.
For `COCCn1cc(-c2nc(-c3cn(CCOC)c4ncccc34)cs2)c2ccccc21`, the growth was -17.4% (active).
For `Cc1ncc(C(=O)Nc2ccc(CN3CCN(C)CC3)c(C(F)(F)F)c2)cc1C#Cc1cnc2cccnn12`, the growth was 7.08% (active).
On to `COC1(CC[C@@H](C)COC2OC(CO)C(O)C(O)C2O)O[C@H]2C[C@H]3[C@@H]4CC=C5C[C@@H](OC6OC(CO)C(OC7OC(C)C(O)C(O)C7O)C(O)C6OC6OC(C)C(O)C(O)C6O)CC[C@]5(C)[C@H]4CC[C@]3(C)[C@H]2[C@@H]1C` (stereo not given in full), for which the growth is -24% (active).
The result for `COc1c(NC[C@H]2OC(O)[C@H](O)[C@@H](O)[C@@H]2O)c(=O)c1=O` (stereo not given in full) reads 94.1%.
Turning to `N#Cc1nc(-c2ccccc2)oc1S(=O)(=O)N1CCN(c2ccccc2)CC1`, the growth is 98.3%.
In the case of `CC1CCc2c(sc3nc(SCC(=O)N/N=C/c4cccc(O)c4O)n(-c4ccccc4)c(=O)c23)C1` (stereo not given), the growth was 77.7%.
In the case of `CNS(=O)(=O)Oc1ccc(-c2sc3cc(OS(=O)(=O)NC)ccc3c2C(=O)c2ccc(OCCN3CCCCC3)cc2)cc1`, the growth is 63.1%.
The result for `Fc1ccc(Nc2ccc3c(OCCCN4CCOCC4)cccc3n2)cc1F` reads 46.3%; that for `Cn1c(=O)c2c(nc(NC3=NS(=O)(=O)c4ccccc43)n2Cc2ccccc2)n(C)c1=O`, 103%; that for `Nc1ccc2c(c1)C(=O)C(=O)c1c-2nc2ccccn12`, -38.2% (active).
For the compound `C1CCCCNCCC1`, the growth is 98.6%.
The result for `CC(=O)Oc1ccccc1C(=O)N(Cc1ccc2c(Cl)cc(Cl)c(O)c2n1)c1ccccc1` reads 40.9%; that for `Cc1cc(NCCCN(C)C)c2ccc3c(ccc4c(NCCCN(C)C)cc(C)nc43)c2n1`, -88.9% (active); that for `O=C(/C=C/Nc1ccc(S(=O)(=O)Nc2ncccn2)cc1)c1ccc(N=Cc2c(O)[nH]c3ccccc23)cc1`, 109%.
With `C=CCSc1ccc2c(c1)C(N1CCNCC1)=Nc1ccccc1O2`, the growth is 27.8% [8.25 µM].
The result for `COC(=O)[C@]1(C)CCC[C@]2(C)[C@H]3C[C@H]4C(C(C)C)=C[C@]3(CC[C@H]21)[C@@H]1C(=O)CC[C@H](OCCC#N)[C@@H]14` reads 70.5%.
For the compound `CN1CCN(Cc2ccc(NC(=O)c3[nH]ncc3Nc3ncnc4sc5c(c34)CCCC5)cc2)CC1`, the growth was -58.7% (active).
In the case of `O=C1/C(=C\c2c[nH]c3ccccc23)c2ccccc2N1c1c(Cl)cccc1Cl` it was 8.39% (active); in that of `CCN(CC)CCCC(Nc1c2ccc(Cl)cc2nc2ccc(OC)cc12)c1ccncc1` (stereo not given), 88.5%; in that of `CCOC(=O)c1c(NCC(=O)Nc2cccc(Cl)c2)sc2c1CCCC2`, 73%.
As for `Cc1ccc2oc(=O)cc(/C(=C3/C=CC=N3)c3ccc[nH]3)c2c1`, the growth is 3.2% (active).
Regarding `COc1ccc(C(=O)/C=C/c2cccc(Nc3ccnc4cc(Cl)ccc34)c2)cc1`, the growth is -2.59% (active).
In the case of `CCOC(=O)c1nn(-c2ccccc2)c(=O)c2c(N)c(C#N)c(-c3cccs3)cc12`, the growth is 69.9%.
Regarding `O=C1CCC(=O)N1C1CCCCC1`, the growth is 97%.
Regarding `O=S(=O)(Nc1cc(Cl)c(F)c(Cl)c1)c1ccc(-c2cnc(C3CC3)o2)cc1`, the growth was 13.5%.
As to `COc1cc(Cn2cc3c(c2)-c2onc(CN4CCCC4)c2CC3)cc(OC)c1OC`, the growth was 82.7%.
The result for `CCOC(=O)C(CCN(C)C)c1ccccc1` (stereo not given) reads 101%.

The values are drawn from PubChem BioAssay (NCI).
